The results in this text go back to PubChem BioAssay AID504832 (National Center for Advancing Translational Sciences (NCATS), 2011).

The whole screen tested about 310,000 compounds, of which about 18,000 (5.8%) were called active. Another 22% or so got no clear call; they are omitted. What follows is part of a selection rich in actives, with near analogues and random picks from the rest. A number with no mark means an inactive call. The call rests on the fitted dose curve; in most records, active means well fitted inhibition curve with a large enough effect; inconclusive means small, poorly fitted or top-dose-only effect, or another doubt; inactive means no such curve, though single readings can be large or run the other way.
On the % scale 0 is the no-effect control and ±100 the full control effect; potency means the concentration at half of the fitted maximal effect.

This test in a line: Primary qHTS for delayed death inhibitors of the malarial parasite plastid, 48 hour incubation. The note with it: P. falciparum luciferase growth in erythrocytes; series mostly up to 28.7 µM; activity change, negative = inhibition: at the top concentration. In a few lines: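 Cell-based growth assay: transgenic P. falciparum expressing firefly luciferase, cultured in red cells within RPMI 1640 containing 0.5% w/v Albumax, 24 mM bicarbonate and gentamycin. A drop in luciferase activity indicates inhibition.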
(In general: qHTS replaces the single test concentration by a dilution series.)
Turning to `COc1ccc(CNC(=O)CCN2C(=O)c3ccccc3C2=O)cc1`, the “activity change, negative = inhibition” value was -4.91%.
Take `COCCCn1c(SCc2cccc(OC)c2)nc2cc(OC)c(OC)cc2c1=N`: the Potency was 2.62 µM (active).
As to `COc1c(O)ccc2c1CN1CCc3cc4c(cc3C1C2)OCO4` (stereo not drawn), the Potency is 1.85 µM (active).
As to `CCOc1ccc2[nH]c(C(=O)N/N=C/c3cccc(OC)c3OC)cc2c1`, the “activity change, negative = inhibition” value is 38%.
On to `O=C(NNC(=O)c1csc(-c2cccnc2)n1)Nc1ccc(Cl)cc1`, for which the Potency is 8.28 µM (active).
The same measure, in the same setting: the figure for `COc1cccc(-c2cc3nc4c(c(N5CCC6(CC5)OCCO6)n3n2)CCCC4)c1` is 2.94 µM (active).
For the compound `CC(=O)N1CCN(CC(C)(C)NS(=O)(=O)c2ccc(C)cc2)CC1`, the “activity change, negative = inhibition” value is 6.55%.
In the case of `O=C1NCCn2nc3ccccc3c21`, the “activity change, negative = inhibition” value was 2.57%.
The same measure, in the same setting: under `Cc1cc(SCc2c(F)cccc2Cl)nc(=O)[nH]1` stands -16.1%; under `O=C(NCC1CCCO1)c1cc(-c2ccccc2)nc2ccccc12` (stereo not drawn), -16.3%; under `COc1ccccc1CNS(=O)(=O)CC12CCC(CC1=O)C2(C)C` (stereo not drawn), 10.1%.
Regarding `COc1ccc(C)cc1NC(=O)NCc1ccccn1`, the activity change, negative = inhibition is -13% [at 5.75 µM].
`COc1ccccc1OCC(=O)Nc1ccccc1C(=O)NC1CC1`: the “activity change, negative = inhibition” value is 7.53%.
On to `O=C(COC(=O)c1ccc([N+](=O)[O-])cc1Cl)NC(=O)c1ccccc1`, for which the “activity change, negative = inhibition” value is 7.05%.
For the compound `CN(C)c1ccc(CNC(=O)CN2C(=O)COc3ccc(S(=O)(=O)N4CCCC4)cc32)cc1`, the “activity change, negative = inhibition” value is 14.1%.
Consider `O=C1c2cccc3cccc(c23)C(=O)N1CCCCCc1n[nH]c(=S)o1`, for which the “activity change, negative = inhibition” value is -2.6%.
Regarding `CCN(CC(=O)Nc1ccc2c(c1)OCO2)S(=O)(=O)c1ccccc1`, the “activity change, negative = inhibition” value is 4.03%.
Consider `CC(/C=C/c1ccccc1)=N\NC(=O)C1CC1(C)c1ccccc1` (stereo not drawn), for which the Potency was 11.7 µM (active).
Regarding `O=C1CN(C(=O)c2cc(F)cc(F)c2)c2ccccc2N1`, the “activity change, negative = inhibition” value was 7.56%.
As to `CS(=O)(=O)N1CCc2cc(C(=O)Nc3ccccc3Br)ccc21`, the “activity change, negative = inhibition” value was 88.1%.
Turning to `CCc1ccc(NC(=O)N2CCc3ccccc3C2)cc1`, the “activity change, negative = inhibition” value is 13.6%.
Still for that read-out and setting: the figure for `CCOC(=O)C1CCN(C(=O)C2CCN(S(=O)(=O)c3c(C)noc3C)CC2)CC1` is -3.05%; for `CCOc1ccc2[nH]c(=O)c(CN(CCCO)S(=O)(=O)c3ccc(F)cc3)cc2c1` it is -19%.
For `CCSc1nnc(NC(=O)Cc2ccccc2OC)s1`, the “activity change, negative = inhibition” value was 40.4%.
As for `COc1ccc(Cl)cc1NC(=O)c1cccc(N2C(=O)C3CC=CCC3C2=O)c1` (stereo not drawn), the “activity change, negative = inhibition” value is 20.4%.
For `Cc1nc(Cl)c2oc3ccccc3c2n1`, the “activity change, negative = inhibition” value was -21%.
`Cc1cc(C)cc(OCc2nnc(SCC(=O)Nc3ccccc3)o2)c1`: the “activity change, negative = inhibition” value is -7.32%.
Regarding `COc1ccc(CC(=O)NC2CCSc3ccccc32)cc1OC` (stereo not drawn), the “activity change, negative = inhibition” value is -8.54%.
On the same count and under the same terms, the figure for `COc1cc(CC(=O)Nc2nc(-c3ccc(F)c(F)c3)cs2)cc(OC)c1OC` is -25.2%.
In the case of `CCN(CC)c1ccc(/C=N/NC(=O)CNC(=O)c2cccnc2)cc1`, the “activity change, negative = inhibition” value was 30.6%.
As for `CN(C)c1nc(=Nc2cccc(Cl)c2)ss1`, the Potency was 1.04 µM (active).
On to `CCC(=O)Nc1ccc(Nc2nc(Cl)nc(Nc3ccc(NC(=O)CC)cc3)n2)cc1`, for which the “activity change, negative = inhibition” value was 21.1%.
As to `COc1ccc(C)cc1S(=O)(=O)N(CC(=O)Nc1cccc([N+](=O)[O-])c1)c1ccc(C)cc1`, the Potency was 9.28 µM (active).
For `Clc1ccc(C2[C@H]3CN(CC4CCCCC4)[C@H](c4ccccc4)C34CC2(c2cccnc2)C4)cn1` (stereo partly drawn), the Potency is 3.7 µM (active).
With `CN1CCc2cc3c(cc2[C@H]1[C@@H]1OC(=O)c2c1ccc1c2OCO1)OCO3`, the “activity change, negative = inhibition” value was -8.96%.
Consider `COc1cccc(N(C(=O)c2ccn[nH]2)C2(C(=O)Nc3c(C)cccc3C)CCCCC2)c1`, for which the Potency was 9.28 µM (active).
On to `Cc1cccc(NC(=O)c2cccc(C(F)(F)F)c2)c1`, for which the “activity change, negative = inhibition” value is 18.1%.
On to `O=C(NC(=S)Nc1ccccc1N1CCCCC1)c1ccc(F)cc1`, for which the Potency was 8.28 µM (active).
On to `COc1ccc(N2CCN(C(=O)CCNC(=O)c3ccc(Br)cc3)CC2)cc1`, for which the “activity change, negative = inhibition” value is -16.9%.
As to `COc1ccc(S(=O)(=O)N2CCC(C(=O)N3CCCC3)CC2)cc1C`, the “activity change, negative = inhibition” value was 10.6%.
`O=C(Nc1ccc(C(=O)N2CCCCC2)cc1)c1cccc([N+](=O)[O-])c1`: the “activity change, negative = inhibition” value was 20.3%.
Consider `CCOc1ccccc1NS(=O)(=O)c1c[nH]c(C(=O)OC)c1`, for which the “activity change, negative = inhibition” value is 49.8%.
The same measure, in the same setting: the figure for `Cc1cc(C)c2c(-c3ccc(F)cc3)c(C#N)c(=O)n(C)c2n1` is -0.519%; for `Cc1ccc(S(=O)(=O)N2CCC3(CC2)OCCO3)c(C)c1` it is -0.438%.
On the same count and under the same terms, under `COc1ccc(NS(=O)(=O)c2cccc(C(=O)NCCc3ccc(S(N)(=O)=O)cc3)c2)cc1` stands -22%.
Turning to `CC(C)c1ccc(-c2noc(C3CCCN(S(C)(=O)=O)C3)n2)cc1` (stereo not drawn), the “activity change, negative = inhibition” value was 37.3%.
With `O=C(O)CSc1ccc(S(=O)(=O)N2CCCC2)cn1`, the “activity change, negative = inhibition” value is 5%.
With `Cc1cccc(-c2c(NC(=O)c3ccco3)oc3ccc(Cl)cc3c2=O)c1`, the “activity change, negative = inhibition” value was 26.5%.
`CCCCn1c(N)c(N(CCC(C)C)C(=O)CC2OC(=O)c3ccccc32)c(=O)[nH]c1=O` (stereo not drawn): the Potency is 8.28 µM (active).
For the compound `COCCNC(=O)c1onc(CSc2cccc(C)c2)c1C(=O)O`, the “activity change, negative = inhibition” value is 33.9%.
`CN(CC(=O)Nc1cccc(F)c1)CC(=O)Nc1cccc([N+](=O)[O-])c1`: the “activity change, negative = inhibition” value is -21.3%.
On to `CCCn1c(=O)c(C(=O)Nc2cc(C)ccn2)c(O)c2ccccc21`, for which the “activity change, negative = inhibition” value is 28.3%.
Turning to `COc1cc(Cl)c(C)cc1NC(=O)CN1CCCCCC1`, the “activity change, negative = inhibition” value is 3.43%.
